Assay outcomes from PubChem.
Arbovirus inh: antivirals against arbovirus infection; hit rate 0.37% among 200,000; inhibition, % at 10 µM; arbovirus infection cell-based antiviral screen; in the data active = inhibition above about 30%
Measles CPE: protection of cells from measles virus. Measles virus-infected cells, CPE protection, absorbance. protection (pct of control), % at 4 µM. hit rate 1.5% among 140,000. AID 841; in the data active = protection mostly above about 24%, no sharp cut-off; inactive = mostly below about 26%
ROMK primary: modulates human ROMK potassium channel activity; B-score at 10 µM; AID 1918; Tet-inducible ROMK, thallium flux fluorescence; actives lie on both sides; P48048; hit rate 2% among 130,000;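 active = signal ratio slope over the read window, or its plate-corrected B-score, at least 3 SD from the plate mean, either direction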;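 also: B-score of the F/F0 ratio slope over 7 to 12 s after thallium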
Target sequence (P48048 whole entry, looked up): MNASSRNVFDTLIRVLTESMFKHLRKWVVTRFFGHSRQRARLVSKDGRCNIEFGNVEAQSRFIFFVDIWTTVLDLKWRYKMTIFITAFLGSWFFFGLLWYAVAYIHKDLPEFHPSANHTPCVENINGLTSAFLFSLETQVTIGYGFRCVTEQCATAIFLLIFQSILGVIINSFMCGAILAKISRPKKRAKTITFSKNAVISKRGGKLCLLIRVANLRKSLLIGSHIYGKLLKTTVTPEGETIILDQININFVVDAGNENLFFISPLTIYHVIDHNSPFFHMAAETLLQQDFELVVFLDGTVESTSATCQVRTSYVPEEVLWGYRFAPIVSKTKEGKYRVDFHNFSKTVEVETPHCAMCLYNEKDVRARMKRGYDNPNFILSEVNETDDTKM
HSV augment: HSV replication enhancement. HSV replication augmentation in cells, fold increase. maximum fold increase. hit rate 0.005% among 220,000. AID 1956; in the data active = maximum fold increase above about 1.5; inconclusive = no clear call, values can overlap the other calls; tested in PC3 cells
KCC2 mod: KCC2 (human) Cl- transport modulation. KCC2 cells, thallium flux FluoZin-2 fluorescence. AID 1456. hit rate 2.2% among 190,000. B-score of Tl+ flux slope (higher = more flux/activation; lower = inhibition) at 10 µM. Q9H2X9;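 active = thallium flux slope and its plate-corrected score both differing from the plate sample mean at a set confidence after two filtering rounds, in either direction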;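 also: slope of fluorescence scaled to starting intensity during 10 to 20 s after thallium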
KCC2 secondary: confirmation of human KCC2 transport modulators; shares compounds with KCC2 mod; HEK293-KCC2, thallium flux, FluoZin2 fluorescence; stronger effect = higher value; normalised thallium flux (F/F0 slope) at 10 µM; hit rate 15% among 3,700; AID 1713;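 active = thallium flux slope above the same plate's solvent-only control mean plus 3 SD; inconclusive = the two replicate wells disagree; inactive = no significant difference from solvent-only control wells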
KCC2 bumet counter: thallium flux despite bumetanide block in KCC2 cells, secondary assay 3 | hit rate 49% among 3,700 | normalized thallium flux at 10 µM | AID 1714 | HEK293-KCC2 + bumetanide/ouabain, thallium flux FluoZin2; stronger effect = higher value | shares compounds with KCC2 mod;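 active = thallium entry rate above the same plate's blocked-transporter control wells by more than 3 SD; inconclusive = the two repeat wells disagree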;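 also: raw slope of fluorescence over initial fluorescence between 10 and 20 s after thallium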
KCC2 sec2: KCC2 (human) modulation, second secondary assay | normalized thallium flux at 10 µM | hit rate 23% among 3,700 | shares compounds with KCC2 mod | HEK293-KCC2, thallium flux FluoZin2 fluorescence; actives lie on both sides; F/F0 rise rate, 10–20 s post-thallium;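 active = thallium flux slope more than 3 SD above or below the plate's solvent-only control mean, mostly below; inconclusive = the two repeat wells disagreed; inactive = no significant shift from solvent-only controls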;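 also: raw slope with 0.1% DMSO as baseline and bumetanide as block control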
HEK counter1: counter-screen for KCC2 modulators: effect in parental HEK293 cells; shares compounds with KCC2 mod; thallium flux FluoZin2, ouabain; baseline-ratio fluorescence slope, 10–20 s after thallium; thallium flux rate (normalised fluorescence) at 10 µM; hit rate 46% among 3,700;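 active = thallium flux rate significantly above the same plate's solvent-only control wells, beyond their mean plus 3 SD; inconclusive = the two replicate wells gave conflicting results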
KCC2 retest ouab: modulates human KCC2 on retest with ouabain. shares compounds with KCC2 mod. HEK293-KCC2, thallium flux FluoZin2 fluorescence; bidirectional: low = inhibitor, high = activator. raw Tl+ flux slope (below DMSO = inhibition, above = activation) at 10 µM. hit rate 48% among 3,700. AID 1717;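 active = thallium flux slope beyond 3 SD from same-plate DMSO control mean in most replicates, usually higher, sometimes lower; inconclusive = repeat tests gave conflicting results; inactive = no significant difference from controls in most replicates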;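 also: slope of initial-normalized fluorescence between seconds 10 and 20 after thallium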
HEK293 Tl flux2: counter-screen for KCC2 modulators: effect in parental HEK293 cells; shares compounds with KCC2 mod; hit rate 33% among 3,700; thallium flux slope at 10 µM; AID 1718; thallium flux FluoZin-2 fluorescence slope;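 active = thallium flux slope above the same plate's solvent-control mean plus 3 SD in both duplicate wells; inconclusive = duplicate wells that disagreed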;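 also: run without ouabain in cells lacking the KCC2 cotransporter; slope of fluorescence scaled to its starting value between 10 and 20 s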
The depositor's hits bear a star; i = inactive; ? = inconclusive; / = no result given. Rows were chosen to be rich in hits. Some 4% of all compounds tested hit in one or more screens of this group.

SMILES	Arbovirus inh	Measles CPE	ROMK primary	HSV augment	KCC2 mod	KCC2 secondary	KCC2 bumet counter	KCC2 sec2	HEK counter1	KCC2 retest ouab	HEK293 Tl flux2
O=C(NC(=S)N1CCN(C/C=C/c2ccccc2)CC1)c1ccc(F)cc1	/	/	/	i	151*	0.00991*	0.134*	0.107*	0.114*	0.122*	0.107*
O=C(Nc1ccc(Cl)c(Cl)c1)Nc1ccccc1C(=O)O	10.8	/	0.0874	i	-4.52*	0.0145	?	0.0237*	0.00653	0.013	0.00936
Cc1cccc(N=Nc2c(C)[nH]n(C(N)=S)c2=O)c1C	16.9	/	-0.116	i	5.78*	0.00647	0.00925*	0.0296	0.00983*	0.0204	?
N#Cc1ccccc1CSc1nc2ccc(NC(=O)c3ccccc3C(=O)O)cc2s1	7.5	/	1.08	i	-3.57*	0.00778	0.00498	0.0372	0.00372	0.0169*	0.0104
CN1c2ccccc2C(C)(C)C12C=Nc1c(ccc3ccccc13)O2 (stereo unspecified)	-12.4	7.4	/	i	-0.194	/	/	/	/	/	/
COc1cccc(C2=NOC(C(=O)N3CCN(Cc4ccccc4)CC3)C2)c1OC (stereo unspecified)	-2.6	1.8	/	/	-4*	0.00651	0.00572	0.0288	0.00621	0.016*	?
O=C(NC1CCCCCC1)c1ccc[nH]c1=S	-11.8	/	0.299	i	12.4*	0.0134*	0.0388*	0.0293	0.0159*	0.0375*	0.0112*
CCc1nnc(NC(=O)c2ccc(S(=O)(=O)N(CC(C)C)CC(C)C)cc2)o1	-4.5	12.6	/	i	5.08*	0.0121*	0.0191*	0.0302	0.01*	0.0217*	0.00988
O=C(O)c1ccccc1C(=O)c1ccc(N2CCCC2)c([N+](=O)[O-])c1	2.1	/	0.044	i	0.941	/	/	/	/	/	/
Cc1cc(C(=O)CSc2nnc(-c3cccc(F)c3)n2N)c(C)n1Cc1ccc2c(c1)OCO2	-1.5	3.8	-1.17	i	/	0.0075	0.00395	0.0285	0.00697	0.019	0.0103
COc1ccc(OC)c(NC(=O)C2COc3ccccc3O2)c1 (stereo unspecified)	14.7	5.3	/	i	-0.095	/	/	/	/	/	/
CCOC(=O)NC(=S)Nc1ccc(C(C)(C)C)cc1	/	/	-0.0597	i	139*	0.0263*	0.0847*	0.0394	0.0648*	0.0665*	0.02*
CC(C)c1cccc(O)c(=O)c1	7.5	/	0.00339	i	9.07*	0.00832	0.0163*	0.0319	0.0129*	0.0262*	?
Oc1ccc(N=Nc2ccc3c(c2)OCCO3)c2cccnc12	-12.9	/	1.41	i	24*	0.0106	0.0374*	0.0327	0.0608*	0.0391*	0.0145*
Cc1ccc(-c2csc3ncn(CC(=O)N4CCOCC4)c(=O)c23)cc1C	4.3	5.0	-1.19	i	/	0.0113	?	0.0356	0.00477	0.0211	0.012
COc1ccc(C(=O)NCC(=O)OCC(=O)N2CCc3ccccc32)cc1	6.5	/	-0.4	i	-1.73	/	/	/	/	/	/
O=S1(=O)C=C(SCc2ccccc2)Nc2ccccc21	9.8	12.4	/	i	-1.82	/	/	/	/	/	/
O=C(c1ccccc1SCc1ccc(F)cc1)N1CCOCC1	-2.6	/	0.215	i	-3.46*	0.0149	?	0.0238*	0.0068	0.014*	0.0098
CCOC(=O)c1cc(-c2ccc(Cl)cc2)nc2onc(C)c12	0.8	6.2	-0.0506	/	/	0.00749	0.00456	0.0287	0.00783	0.0187	0.0105
Cc1ccc(-n2[nH]c(C)c(C=Nc3ccc(S(=O)(=O)N4CCOCC4)cc3)c2=O)c(C)c1	3.9	3.1	0.983	i	0.129	/	/	/	/	/	/
Cc1c(NC(=O)/C=C/c2ccc(S(=O)(=O)N3CCOCC3)cc2)c(=O)n(-c2ccccc2)n1C	0.3	/	-1.16	i	-0.81	/	/	/	/	/	/
CC(=O)Nc1ccccc1C(=O)C(=O)Nc1cccc(C(=O)N2CC(C)CC(C)C2)c1 (stereo unspecified)	4.2	/	-1.1	i	-0.027	/	/	/	/	/	/
O=C(CSc1nc(-c2ccc(F)cc2)nc2c1Cc1ccccc1O2)Nc1ccc(C(=O)O)cc1	31.8*	/	0.809	i	3.32*	0.00755	0.00741*	0.0362	0.0125*	0.0242*	0.012*
O=C(COc1ccc(Cl)cc1Cl)NNC(=S)NC(=O)c1ccco1	/	/	1.7	i	69.8*	0.0302*	0.118*	0.0357	?	0.076*	0.03*
O=C(O)c1ccc(N2CCCCS2(=O)=O)cc1	1.3	/	0.443	i	/	0.00569	0.00489	0.0261*	0.00824	0.0186	0.0118
SMILES	Arbovirus inh	Measles CPE	ROMK primary	HSV augment	KCC2 mod	KCC2 secondary	KCC2 bumet counter	KCC2 sec2	HEK counter1	KCC2 retest ouab	HEK293 Tl flux2
CCn1c2ccccc2c2cc(NC(=O)C(=O)N3CCOCC3)ccc21	-8.5	/	-1.1	i	-0.757	/	/	/	/	/	/
O=C(NC(=S)Nc1cc(C(F)(F)F)ccc1N1CCOCC1)c1ccco1	/	/	/	i	88.9*	0.0224*	0.114*	0.0387	?	0.0758*	0.0258*
COc1ccc(-n2c(C)cc(-c3csc(NC(=O)c4ccc(S(=O)(=O)N(C)C)cc4)n3)c2C)cc1	5.2	12.3	0.0968	i	-0.333	/	/	/	/	/	/
c1ccc2c(c1)[nH]c1ccccc12	/	/	/	i	/	/	/	/	/	/	/
COc1ccc(Nc2cc(C)c3ccc(O)cc3n2)cc1	/	/	-0.691	i	-2.81	0.00787	0.00547	0.0325	?	0.0232	0.0101
COC(=O)CCS(=O)(=O)c1nc(-c2ccccc2)cc(C(F)(F)F)n1	-43.5	-0.7	/	i	/	/	/	/	/	/	/
O=C(COc1ccccc1)NC(=S)Nc1ccc(Br)cn1	/	/	/	i	85*	0.00708	0.045*	0.0484*	0.0532*	0.0519*	0.0409*
CC12CCC(C(=O)Nc3ccccc3Cl)([C@H](Br)C1=O)C2(C)C (stereo partly specified)	/	/	0.475	i	0.65	/	/	/	/	/	/
Cc1ccc(NC(=O)CN(C)C(=O)CSc2nc3ccccc3c(=O)n2Cc2ccco2)cc1	-1.2	12.9	/	i	2.5	/	/	/	/	/	/
CCc1nnc(NC(=O)C2CCCN2C(=O)Nc2ccccc2)s1 (stereo unspecified)	4.0	/	0.924	i	-1.68	/	/	/	/	/	/
Cc1ccc(C(=O)N2CCC(Cc3ccccc3)CC2)cc1[N+](=O)[O-]	3.9	/	0.0362	i	-5.68*	0.00805	?	0.0336	0.00337	0.0143*	0.0115
O=c1oc2ccccc2c(Nc2cccc3ccccc23)c1[N+](=O)[O-]	15.7	11.3	/	i	-2.57*	0.00773	0.00581	0.0318	0.00338	0.0159*	0.0109
CCOC(=O)CSc1nc(C(C)C)nc2sc(C)c(C)c12	0.5	/	-0.0424	i	2.22	/	/	/	/	/	/
O=C(NC(Cc1ccccc1)C(=O)OCC(=O)N1CCc2ccccc21)c1ccco1 (stereo unspecified)	-4.6	0.1	/	i	-3.68*	0.0149	0.00499	0.0218*	0.00696	0.0147	0.00966
